# Reference: article PMC5540273 (PLoS ONE, 2017)
# System: GRK1
# Settings: concentration: 1 μM, replicates: in singlicate; n = 1
# 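Note: KINOMEscan kinase panel screen.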
row,SMILES,%Inh
1,Fc1ccc(-c2ncn(CCCN3CCOCC3)c2-c2cccnc2)cc1 [SB-211743],16%
2,COc1cc2ncn(-c3cc(OCc4sccc4Cl)c(C(N)=O)s3)c2cc1OC [GSK448459],0%
3,Cl.Nc1ncnc2occ(-c3ccc(NC(=O)Nc4cc(C(F)(F)F)ccc4F)cc3)c12 [SB-707548],12%
4,NS(=O)(=O)CCc1cccc(Nc2nccc(-c3c(-c4cccc(NC(=O)c5c(F)cccc5F)c4)nn4ccccc34)n2)c1 [GSK336735],0%
5,O=C(NCCNc1ccnc(Nc2ccc(F)cc2)n1)c1cc2ccccc2s1 [GSK1379874],0%
6,CCc1ccnc(/C=C/c2n[nH]c3cc(Sc4ccccc4C(=O)NC)ccc23)c1,2%
7,CC(C)Oc1ccc2c(-c3ccnc(Nc4ccc(N5CCN(C)CC5)cc4)n3)cnn2n1 [GW696155],5%
8,Cc1nnc(-c2ccc3ncc(-c4ccc(S(C)=O)cc4)n3c2)o1 (stereo not drawn),9%
9,O=C(NCCNc1ccnc(Nc2ccc(F)cc2)n1)Nc1ccccc1F [GSK1379880],0%
10,NS(=O)(=O)c1cccc(-c2ccc3ncc(N4CCOCC4)nc3c2)c1 [GSK1535721],3%
11,CN(C(=O)c1ccc(-c2cc(-c3c[nH]nc3-c3ccccn3)ccn2)cc1)C1CCOCC1 [GW810083],10%
12,O=C(Nc1cccc(-c2nn3ncccc3c2-c2ccnc(Nc3cccc(C(F)(F)F)c3)n2)c1)c1c(F)cccc1F [GSK299495],6%
13,Cc1c(Cn2c(C)nn3c(=O)cc(N4CCOC(C)C4)nc23)cccc1C(F)(F)F (stereo not drawn) [GSK2344444],1%
14,NCC(NC(=O)c1cc(-c2cn[nH]c2)c(-c2ccnc3[nH]ccc23)s1)c1ccccc1.O=C(O)C(F)(F)F.O=C(O)C(F)(F)F (stereo not drawn) [GSK1325775],35%
15,CC(C)(CN)c1nc(-c2ccc(Cl)c(O)c2)c(-c2ccncc2)[nH]1.O=C(O)C(F)(F)F [SB-477794],0%
16,O=C(NCCCN1CCOCC1)c1cccc(Nc2nccc(Nc3ccc(Oc4ccccc4)cc3)n2)c1 [GW663929],8%
17,O=C1NC(=O)C(N2CCc3ccccc32)=C1c1cccc(Cl)c1 [SB-408010],53%
18,Fc1ccc(-c2ncn(CCCN3CCOCC3)c2-c2ccccn2)cc1 [SB-211742],0%

row,SMILES,%Inh
1,N#Cc1ccc(-c2cc(-c3c[nH]nc3-c3ccccn3)ccn2)cc1 [GW693028],0%
2,[2H]C([2H])(c1cccc(C(F)(F)F)c1C)n1ccn2c(=O)nc(N3CCOCC3)cc12 [GSK2336394],0%
3,COc1ccc(COc2cc(-n3cnc4ccccc43)sc2C(N)=O)cc1 [GSK1024304],0%
4,O=c1cc(N2CCOCC2)nc2n(Cc3cccc(C(F)(F)F)c3)ccn12 [GSK2297543],0%
5,COC(=O)Nc1nc2cc(Oc3ccc(NC(=O)Nc4cc(F)ccc4F)cc3)ccc2[nH]1.Cl [GW701424],11%
6,CN1c2ccc(CNc3ccc(F)cc3)cc2-c2c(cnn2C)S1(=O)=O,10%
7,Cc1ccc(NC(=O)c2ccnc(N3CCN(C)CC3)c2)cc1-c1ccc(C(=O)NCC2CC2)cc1 [GW775604],0%
8,COc1ccc(Nc2nccc(N3CCC(NC(=O)Nc4cccc(C(C)=O)c4)C3)n2)cc1 (stereo not drawn) [GSK1379731],0%
9,Cn1cc(-c2ccc3c(c2)CCN3C(=O)Cc2ccccc2Cl)c2c(N)ncnc21 [GSK2608885],0%
10,COc1ccc(Nc2nccc(N3CCC(NC(=O)Nc4cc(C)ccc4C)C3)n2)cc1 (stereo not drawn) [GSK1379741],0%
11,COc1cc2c(cc1OCCN1CCN(C)CC1)ncc1c3ccc(C#N)cc3[nH]c21,32%
12,CSc1ccc(-c2cc3ncnc(SCC(=O)O)c3s2)cc1,0%
13,Cc1cccc(Cn2ccn3c(=O)cc(N4CCOCC4)nc23)c1 [GSK2297542],0%
14,Nc1nc(-c2ccc3c(N)n[nH]c3c2)cc(N2CCCC2)n1 [GSK2227430],0%
15,Cc1cccc(-c2nc(Nc3ccc4ncsc4c3)c3ccccc3n2)n1 [GW867588],0%
16,CCn1cnc2c(N)ncnc21 [GW345098],0%
17,O=C(NOCC1CC1)c1ccc(F)c(F)c1Nc1ccc(I)cc1Cl,0%

# System: T1, GRK2
# T1 construct: gene ADRBK1
# Settings: concentration: 1 μM, replicates: in singlicate; n = 1
row,SMILES,%Inh
1,Fc1ccc(-c2ncn(CCCN3CCOCC3)c2-c2cccnc2)cc1 [SB-211743],0%
2,COc1cc2ncn(-c3cc(OCc4sccc4Cl)c(C(N)=O)s3)c2cc1OC [GSK448459],0%
3,Cl.Nc1ncnc2occ(-c3ccc(NC(=O)Nc4cc(C(F)(F)F)ccc4F)cc3)c12 [SB-707548],0%
4,NS(=O)(=O)CCc1cccc(Nc2nccc(-c3c(-c4cccc(NC(=O)c5c(F)cccc5F)c4)nn4ccccc34)n2)c1 [GSK336735],0%
5,O=C(NCCNc1ccnc(Nc2ccc(F)cc2)n1)c1cc2ccccc2s1 [GSK1379874],0%
6,CCc1ccnc(/C=C/c2n[nH]c3cc(Sc4ccccc4C(=O)NC)ccc23)c1,18%
7,CC(C)Oc1ccc2c(-c3ccnc(Nc4ccc(N5CCN(C)CC5)cc4)n3)cnn2n1 [GW696155],0%
8,Cc1nnc(-c2ccc3ncc(-c4ccc(S(C)=O)cc4)n3c2)o1 (stereo not drawn),43%
9,O=C(NCCNc1ccnc(Nc2ccc(F)cc2)n1)Nc1ccccc1F [GSK1379880],0%
10,NS(=O)(=O)c1cccc(-c2ccc3ncc(N4CCOCC4)nc3c2)c1 [GSK1535721],0%
11,CN(C(=O)c1ccc(-c2cc(-c3c[nH]nc3-c3ccccn3)ccn2)cc1)C1CCOCC1 [GW810083],18%
12,O=C(Nc1cccc(-c2nn3ncccc3c2-c2ccnc(Nc3cccc(C(F)(F)F)c3)n2)c1)c1c(F)cccc1F [GSK299495],0%
13,Cc1c(Cn2c(C)nn3c(=O)cc(N4CCOC(C)C4)nc23)cccc1C(F)(F)F (stereo not drawn) [GSK2344444],0%
14,NCC(NC(=O)c1cc(-c2cn[nH]c2)c(-c2ccnc3[nH]ccc23)s1)c1ccccc1.O=C(O)C(F)(F)F.O=C(O)C(F)(F)F (stereo not drawn) [GSK1325775],70%
15,O=C(NCCCN1CCOCC1)c1cccc(Nc2nccc(Nc3ccc(Oc4ccccc4)cc3)n2)c1 [GW663929],0%
16,O=C1NC(=O)C(N2CCc3ccccc32)=C1c1cccc(Cl)c1 [SB-408010],0%
17,Fc1ccc(-c2ncn(CCCN3CCOCC3)c2-c2ccccn2)cc1 [SB-211742],2%

row,SMILES,%Inh
1,N#Cc1ccc(-c2cc(-c3c[nH]nc3-c3ccccn3)ccn2)cc1 [GW693028],0%
2,[2H]C([2H])(c1cccc(C(F)(F)F)c1C)n1ccn2c(=O)nc(N3CCOCC3)cc12 [GSK2336394],0%
3,COc1ccc(COc2cc(-n3cnc4ccccc43)sc2C(N)=O)cc1 [GSK1024304],0%
4,O=c1cc(N2CCOCC2)nc2n(Cc3cccc(C(F)(F)F)c3)ccn12 [GSK2297543],0%
5,COC(=O)Nc1nc2cc(Oc3ccc(NC(=O)Nc4cc(F)ccc4F)cc3)ccc2[nH]1.Cl [GW701424],0%
6,CN1c2ccc(CNc3ccc(F)cc3)cc2-c2c(cnn2C)S1(=O)=O,0%
7,Cc1ccc(NC(=O)c2ccnc(N3CCN(C)CC3)c2)cc1-c1ccc(C(=O)NCC2CC2)cc1 [GW775604],0%
8,COc1ccc(Nc2nccc(N3CCC(NC(=O)Nc4cccc(C(C)=O)c4)C3)n2)cc1 (stereo not drawn) [GSK1379731],0%
9,Cn1cc(-c2ccc3c(c2)CCN3C(=O)Cc2ccccc2Cl)c2c(N)ncnc21 [GSK2608885],0%
10,COc1ccc(Nc2nccc(N3CCC(NC(=O)Nc4cc(C)ccc4C)C3)n2)cc1 (stereo not drawn) [GSK1379741],0%
11,COc1cc2c(cc1OCCN1CCN(C)CC1)ncc1c3ccc(C#N)cc3[nH]c21,0%
12,CSc1ccc(-c2cc3ncnc(SCC(=O)O)c3s2)cc1,0%
13,Cc1cccc(Cn2ccn3c(=O)cc(N4CCOCC4)nc23)c1 [GSK2297542],0%
14,Nc1nc(-c2ccc3c(N)n[nH]c3c2)cc(N2CCCC2)n1 [GSK2227430],0%
15,Cc1cccc(-c2nc(Nc3ccc4ncsc4c3)c3ccccc3n2)n1 [GW867588],9%
16,CCn1cnc2c(N)ncnc21 [GW345098],0%
17,O=C(NOCC1CC1)c1ccc(F)c(F)c1Nc1ccc(I)cc1Cl,0%
